Screening results deposited in PubChem BioAssay by several laboratories.
V-ATPase pH: regulators of yeast V-ATPase proton transport; response, % at 10 µM; AID 504577; actives 0.37% (n = 350,000); S. cerevisiae, pHLuorin cytosolic pH fluorescence; in the data active = response mostly above about 7.3%, no sharp cut-off; inactive = mostly below about 5.4%; note: actives read high
PfHsp90 set2: inhibits growth of yeast expressing Plasmodium falciparum Hsp90; S. cerevisiae expressing PfHsp90, BacTiter-Glo ATP, 48 h; yeast lacking PDR1 and PDR3 efflux regulators; inhibition, % at 9.4 µM; actives 0.32% (n = 310,000); AID 504621;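 active = every replicate shows inhibition above about 80%, whatever the replicate mean, limit read from the data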;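 note: 0% = DMSO neutral controls and 100% = 20 µM radicicol positive controls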
tim23-1 inh: inhibits growth of tim23-1 mutant yeast. S. cerevisiae tim23-1 growth, BacTiter-Glo luminescence, 24 h. inhibition, % at 20 µM. actives 1.3% (n = 330,000);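 active = growth inhibition of the mutant yeast at or above 50%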;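 note: temperature-sensitive mutant grown at 25 °C; plate controls were DMSO-treated mutant yeast for no effect and medium wells lacking yeast for full effect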
TIM10 inh: inhibits growth of TIM10 yeast strain | S. cerevisiae TIM10 strain growth, BacTiter-Glo luminescence, 24 h | inhibition, % at 10 µM | actives 1.4% (n = 330,000) | AID 463195;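 active = inhibition of 40% or more at the single tested concentration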;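 note: wild-type TIM10 isogenic control strain grown at permissive 25 °C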
tim10-1 inh: inhibits growth of tim10-1 mutant yeast. S. cerevisiae tim10-1 ts strain growth, BacTiter-Glo, 24 h. inhibition, % at 20 µM. actives 2.2% (n = 330,000);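 active = inhibition of at least 40%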;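 note: mutant grown at 25 °C; 0% = DMSO wells with yeast and 100% = wells holding no yeast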
tim10 confirm: confirmation of TIM10 yeast growth inhibitors; inhibition, % at 10 µM; actives 63% (n = 4,600); S. cerevisiae tim10 strain growth, BacTiter-Glo luminescence, 24 h; shares compounds with TIM10 inh;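 active = inhibition of yeast growth at or above a set limit in either of two replicates at 10 µM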;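 note: this counterscreen used the strain with wild-type TIM10; 0% = yeast with DMSO and 100% = medium wells lacking yeast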
Starred values were filed as active, the others as inactive; . = no result given. Most compounds without a hit are left out; they make up all but 3.7% or so of the library.

SMILES	V-ATPase pH	PfHsp90 set2	tim23-1 inh	TIM10 inh	tim10-1 inh	tim10 confirm
CCn1c(O)c(C=NCc2cccs2)c(=O)n(CC)c1=S	-6	-26	43	42*	39	7
O=C(Cn1nc(C(=O)O)c2ccccc2c1=O)NC12CC3CC(CC(C3)C1)C2	0	1	32	68*	37	20
COc1ccccc1N(CC(=O)Nc1ccccc1C(F)(F)F)S(=O)(=O)c1cccs1	-2	.	35	8	6	.
Cn1c(=O)n(CC(=O)O)c(=O)c2c1nc1n2CCCN1Cc1ccccc1	-1	-9	-1	6	9	.
ClCc1nc2ccccc2c2ccccc12	3	-6	47	41*	34	38*
COC(=O)Cc1ccc(NC(=S)NCCSc2ccc(C)cc2)cc1	7	8	13	55*	39	35*
O=[N+]([O-])c1ccc(N2N=C(c3ccccc3)CC2c2ccccc2O)cc1 (stereo not given)	-2	108*	9	42*	13	60*
Cc1ccc(Cc2cnc(NC(=O)c3ccco3)s2)cc1	-4	-47	44	40	-4	40*
CCOC(=O)Cc1csc(NC(=O)c2ccc(C)cc2)n1	-4	2	-1	11	-23	.
CCN(CC)CCNC(=O)CCc1c(C)nc2c(c(C)nn2-c2ccc(C)cc2)c1C	8	-22	22	4	27	.
Cc1cccc(NC(=O)COC(=O)C2COc3ccccc3O2)c1C (stereo not given)	-3	-23	13	-9	10	.
N#Cc1sc2nc(-c3cccs3)cc(-c3ccc(Cl)cc3)c2c1N	6	-27	3	10	17	.
Cc1ccc(C(=O)c2oc3ccccc3c2N)cc1	-3	-28	8	47*	33	29
O=C(Nc1ccc(NC(=O)c2cccs2)cn1)c1ccccc1	-3	13	19	42*	-17	30*
O=C(N=Nc1c(O)[nH]c2ccccc12)c1cccs1	-1	-20	11	62*	24	47*
CCCCCCC1CCC(C(=O)Nn2c(C)nc3ccccc3c2=O)CC1 (stereo not given)	-1	15	11	-3	-4	.
O=C(CSc1nc2ccccc2s1)N/N=C/c1cc([N+](=O)[O-])ccc1O	6	-32	19	0	2	.
O=C(Nc1cccc2ccccc12)N1CCc2ccccc2C1	0	4	15	40*	24	-20
CC(C)n1c(N2CCN(C(=O)Nc3ccccc3)CC2)nc2ccccc21	-5	-12	24	44*	20	43*
COc1ccc(CC(=O)NCC2CCCN(Cc3ccc(SC)cc3)C2)cc1 (stereo not given)	1	-8	-16	-6	-2	.
COC(=O)c1ccc(NC(=S)N2CCN(Cc3ccc(Cl)cc3)CC2)cc1	-12	-14	39	49*	37	36*
CCOc1cc(/C=N/N=C/c2ccc(O)c(OCC)c2)ccc1O	-1	-5	4	12	14	.
CCCCCOC(=O)c1ccc(NC(=O)c2ccco2)cc1	-1	.	29	41*	15	17
O=C(Nc1nc(-c2ccccc2)cs1)C1COc2ccccc2O1 (stereo not given)	-2	12	44	41*	24	35*
CC(c1ccc(F)cc1)n1c(-c2ccc3ccccc3n2)n[nH]c1=S (stereo not given)	-3	-48	49	46*	6	23
SMILES	V-ATPase pH	PfHsp90 set2	tim23-1 inh	TIM10 inh	tim10-1 inh	tim10 confirm
Cc1nn2c(NCCCn3ccnc3)cc(C(C)C)nc2c1-c1ccccc1	-6	35	-10	29	23	.
O=[N+]([O-])c1cccc(/C=N\N=C2c3ccccc3-c3ccccc32)c1O	-2	0	24	22	23	.
CN1CCN(CC(=O)c2ccccc2F)CC1	0	-15	-7	1	-2	.
COCC(=O)Nc1cccc(Br)c1	-4	-16	13	-2	0	.
CCOC(=O)c1sc2nc(CSc3ccccc3)nc(N3CCCN(C)CC3)c2c1C	-2	18	4	41*	0	30
CCC(=O)N1CCc2cc(S(=O)(=O)CCC(=O)NCc3ccccc3OC)ccc21	3	0	15	21	15	.
COc1ccc(CCC(=O)NC2CCC(C)CC2)cc1 (stereo not given)	3	11	1	-16	3	.
COc1ccc(-c2cc3nc(-c4ccccc4)cc(N4CCCC(O)C4)n3n2)cc1 (stereo not given)	-2	-33	26	42*	40	34*
COc1ccc(/C=C/C(=O)NCCc2c[nH]c3ccccc23)cc1OC	4	-34	5	53*	-35	9
O=C(NNC(=O)c1ccc(S(=O)(=O)N2CCCCC2)cc1)c1ccc(F)cc1	-3	-2	34	9	36	.
O=C(NC(Cc1ccccc1)C(=O)NCCc1ccccn1)c1ccccc1 (stereo not given)	2	-2	7	-8	-2	.
O=C(CCc1nc2ccccc2s1)Nc1ccccc1	1	2	37	47*	12	1
Oc1ccc(/C=N/Nc2ccnc3cc(Cl)ccc23)c(O)c1	-5	-15	7	47*	5	36*
COc1ccccc1C(=O)Oc1ccccc1C(=O)Nc1ccccc1	-2	3	49	41*	7	31
O=C(Nc1ccc(Cl)c(Cl)c1)Nc1ccccc1NS(=O)(=O)c1cccs1	5	5	-142	47*	20	25
COc1ccc(NC(=O)Cn2c(=O)cnc3ccccc32)cc1S(=O)(=O)N1CCCCC1	2	-20	-2	-4	-9	.
Cc1ccc(NCc2nnc(SCC(=O)N(Cc3ccccc3)C(C)(C)C)o2)c(C)c1	-3	-15	29	41*	34	16
COc1cccc(-c2cc(=O)c3cc(NC(=O)c4ccccc4)ccc3[nH]2)c1	-11	13	9	4	-1	.
O=C(CCSc1nnc(-c2ccco2)o1)N1CCOCC1	1	12	13	-2	2	.
CCN1CCC(O)(C(C(=O)OC)c2ccccc2)CC1 (stereo not given)	0	.	.	.	.	.
CCCC(=O)Nc1ccc(NC(=O)c2cccs2)cn1	8	-11	19	40*	-15	-1
Cc1cccc(Cn2c(=O)c3c(nc4n3CCCN4Cc3ccccc3)n(C)c2=O)c1	-1	-4	37	55*	39	1
COc1ccc2[nH]c(C)c(CCNC(=S)Nc3ccc(C)cc3)c2c1	0	12	25	40*	40	19
